Reference: the supplement of paper PMC6555819

Tests used:
Assay in all cases: PBM binding z-score (relative to random genomic background probes); higher = stronger binding; sequences stand for … in GC…GCGATTGACAGCGTAGAATGAAGG
[1] = test system: PPARg:RXRa DBDmut IVT, anti-RXR (DBD mutation: RXRa K156A/R161A, NR concentration 270 nM, RXRa partner concentration 90 nM)
In short: (§1)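 Binding buffer was PBS pH 7.4 with 2% milk, 0.02% Triton X-100, 1 mM DTT, 0.2 mg/mL BSA and 0.4 mg/ml salmon testes DNA. In it, ligand-free nuclear receptor dimers were incubated 1 h on custom Agilent 4×180K protein-binding microarrays carrying double-stranded probes. Antibodies against each partner (one per run) detected binding, and z-scores were calculated against random background probes after regression normalization of scanned fluorescence.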

[2] = test system: PPARg:RXRa IVT, anti-PPARg (NR concentration 270 nM, RXRa partner concentration 90 nM)
In short: as §1

[3] = test system: PPARg DBDmut:RXRa IVT, anti-PPARg (DBD mutation: PPARg1 K132A/R137A, NR concentration 270 nM, RXRa partner concentration 90 nM)
In short: as §1

[4] = test system: PPARg DBDmut IVT, anti-PPARg (DBD mutation: PPARg1 K132A/R137A, NR concentration 270 nM)
In short: as §1

[5] = test system: PPARg homodimer (NR concentration 180 nM)
In short: as §1

[6] = test system: PXR:RXRa (NR concentration 270 nM, RXRa partner concentration 90 nM)
In short: as §1

[7] = test system: PXR homodimer (NR concentration 270 nM)
In short: as §1

[8] = test system: RARa:RXR (NR concentration 270 nM, RXRa partner concentration 90 nM)
In short: as §1

[9] = test system: RARa homodimer (NR concentration 270 nM)
In short: as §1

[10] = test system: RARb:RXRa (NR concentration 270 nM, RXRa partner concentration 90 nM)
In short: as §1

| Sequence | PBM binding z-score [1] | PBM binding z-score [2] | PBM binding z-score [3] | PBM binding z-score [4] | PBM binding z-score [5] | PBM binding z-score [6] | PBM binding z-score [7] | PBM binding z-score [8] | PBM binding z-score [9] | PBM binding z-score [10] |
| --- | --- | --- | --- | --- | --- | --- | --- | --- | --- | --- |
| ATATGTAGGGTAAGGGTCATTCAGGTTGGTTCGC | 6.71 | 7.53 | 5.99 | 4.1 | 6.25 | 5.47 | 4.86 | 5.19 | 3.71 | 3.53 |
| CCTATTAGTTGACCATACGGGCAACCGAAGCTCG | 0.407 | 0.329 | 0.889 | 0.71 | 1.39 | -0.0836 | 0.786 | -0.218 | 1.26 | 0.631 |
| CGTACTAGGTCATCCAGGACAGTGAATACATTGA | 7.23 | 7.74 | 1.93 | 1.33 | 2.23 | 1.87 | 0.94 | 2.45 | 0.55 | 3.8 |
| CCAAACAGGTGAGAAGGTAACTCAGCCTCGATTA | 1.49 | 1.46 | 0.108 | -0.155 | 0.805 | -0.406 | 0.0845 | 0.105 | 0.426 | 0.534 |
| CCTCGGAGGACACAAGGTCAGAGCTGTCCGCTTT | 0.831 | 0.883 | -1.16 | -1.74 | 1.72 | 2.35 | 0.133 | 2.25 | 0.096 | 3.46 |
| GCGACTGGGGCAAACCAGGTTACCATAAGGTTGG | 4.47 | 3.82 | -1.05 | -0.639 | -0.0869 | 0.736 | -0.522 | 0.63 | -0.483 | 0.961 |
| CTCGAAAAGTCGGTTGAGGTGAGTATACGGATAA | -0.249 | 0.59 | -0.0972 | -0.5 | 0.0605 | -0.0703 | -0.0272 | 1.45 | 0.0114 | 0.371 |
| GATACAGGGTCAAGGCCAGAGTGCGCGTATTGAT | 2.75 | 4.1 | 0.884 | 0.0154 | 3.05 | 3.92 | 0.307 | 4.99 | 1.02 | 4.28 |
| CCTACTGAGCCAAAGGTCATTGATTCCAATGCTC | 1.79 | 3.91 | 0.27 | 0.224 | 5.35 | 5.49 | 2.67 | 5.91 | 2.36 | 4.57 |
| TCTTGTAGATCAGCAGGTTAAGCAAGCTGGCCAA | 1.37 | 0.191 | -0.396 | 0.0188 | -0.763 | 0.022 | -0.446 | 0.058 | -1.03 | 0.0308 |
| GGAACGAGGGAAAGTTGATAGCAGAGTTTGATGG | 0.0988 | -0.37 | -0.287 | -0.305 | 0.398 | -0.176 | 0.056 | -0.338 | -0.00431 | -0.247 |
| CCTAGCAGGCCATGGTCACTCAAGCATTTCGCTT | 1.57 | 0.401 | -1.7 | -1.39 | -0.683 | -0.611 | -0.713 | -0.498 | -0.226 | 0.678 |
